# Screening data deposited in PubChem by National Center for Advancing Translational Sciences (NCATS).
# In the library only some 10% were active in any assay of this set; here they are far more common.
# PNC inhibitor: blocks assembly of the perinucleolar compartment | PC3M PTB-GFP, PNC prevalence imaging, 16 h; hits give low values | activity change (PNC), negative = inhibition, % at 10 µM | 140,000 compounds, 3.1% hits | AID 2417;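 active = readout at or below -70, meaning at least 70% loss of cells showing the perinucleolar compartment, a nuclear body marking cancer cells; inconclusive = readout between -30 and a set limit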;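 also: plate controls were DMSO wells for no effect and camptothecin positive control wells for full effect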
#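 Compounds are pinned in duplicate onto adhered PC3M cells stably expressing GFP-tagged PTB and incubated 16 h at 37 C. Cells are then fixed, nuclei stained with Hoechst, and PNC-positive cells counted.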
# Lamin A splicing: modulators of lamin A splicing; HeLa LMNA splicing GFP/RFP minigene ratio, 48 h; Potency, µM (top dose mostly 46.1 µM), for inactives: at the top dose ratio change, negative = inhibition, usual class: inhibitors; 200,000 compounds, 0.01% hits; active = well fitted inhibition curve with a large enough effect in the signal ratio, with a control signal flat, not every such curve was filed as active; inconclusive = small, poorly fitted or top-dose-only effect, or effect the other way, or a change in a side signal; the % refers to the signal ratio; also: potency is read from the fitted curve at half-maximal effect
#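 S3 HeLa cells stably expressing lamin A-EGFP splicing minigene plus DsRed2, 600 cells/well, 48 h compound exposure at 37C. Laser-scanning cytometry; analysed as GFP (500-530 nm)/RFP (575-640 nm) total intensity ratio; 0.5% DMSO vehicle.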
# KinaseGlo FLuc: counter-screen: inhibitors of Kinase-Glo firefly luciferase; Q27757; Kinase-Glo luciferase, ATP luminescence, 8 min; Potency, µM (doses to about 38.3 µM), for the others: top-dose activity change, negative = inhibition, usual class: inhibitors; 200,000 compounds, 0.28% hits; active = well fitted inhibition curve with a large enough effect; inconclusive = small, poorly fitted or top-dose-only effect; also: potency is read from the fitted curve at half-maximal effect; nearly all actives have a fitted effect of over 60% in size
#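 Kinase-Glo luciferase light output from ATP and luciferin was measured with 10 uM ATP, within the enzyme's linear range. Buffer: 50 mM imidazole pH 7.2, 50 mM KCl, 7 mM MgCl2, 0.01% Tween 20, 0.05% BSA; luminescence read after 8 min at ambient temperature.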
# HPGD block: inhibitors of human 15-hydroxyprostaglandin dehydrogenase (HPGD) | Potency, µM, inactives show at the top dose activity change, negative = inhibition, most hits filed as inhibitors | 150,000 compounds, 4.3% hits | P15428 | AID 894 | purified HPGD, NADH fluorescence kinetic, PGE2 substrate; also: potency is read from the fitted curve at half-maximal effect
# Target sequence (P15428 whole entry, looked up): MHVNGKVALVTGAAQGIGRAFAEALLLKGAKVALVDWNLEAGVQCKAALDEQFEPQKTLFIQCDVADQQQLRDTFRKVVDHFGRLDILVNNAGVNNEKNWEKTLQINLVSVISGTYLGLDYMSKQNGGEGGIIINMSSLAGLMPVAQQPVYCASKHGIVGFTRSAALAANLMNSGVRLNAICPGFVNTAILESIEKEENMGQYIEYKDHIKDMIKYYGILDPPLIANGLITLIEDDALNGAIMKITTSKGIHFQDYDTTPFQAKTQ
#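 NADH formation kinetics: reaction with 30 uM PGE2 and 1 mM NAD+ (final), 20 nM enzyme, Tris-HCl pH 8 with Tween 20, after 15 min compound preincubation at room temperature. Fluorescence change, last versus first of five reads.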
# ALDH1A1 inh: blocks purified human ALDH1A1 activity; Potency, µM (doses to about 75.3 µM), without a hit: top-dose activity, negative = inhibition, actives largely listed as inhibitors; P00352; 220,000 compounds, 7.3% hits; Purified ALDH1A1, NADH fluorescence, propionaldehyde substrate;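 also: potency is read from the fitted curve at half-maximal effect; plate controls were no enzyme wells and a reference inhibitor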
# Target sequence (P00352 whole entry, looked up): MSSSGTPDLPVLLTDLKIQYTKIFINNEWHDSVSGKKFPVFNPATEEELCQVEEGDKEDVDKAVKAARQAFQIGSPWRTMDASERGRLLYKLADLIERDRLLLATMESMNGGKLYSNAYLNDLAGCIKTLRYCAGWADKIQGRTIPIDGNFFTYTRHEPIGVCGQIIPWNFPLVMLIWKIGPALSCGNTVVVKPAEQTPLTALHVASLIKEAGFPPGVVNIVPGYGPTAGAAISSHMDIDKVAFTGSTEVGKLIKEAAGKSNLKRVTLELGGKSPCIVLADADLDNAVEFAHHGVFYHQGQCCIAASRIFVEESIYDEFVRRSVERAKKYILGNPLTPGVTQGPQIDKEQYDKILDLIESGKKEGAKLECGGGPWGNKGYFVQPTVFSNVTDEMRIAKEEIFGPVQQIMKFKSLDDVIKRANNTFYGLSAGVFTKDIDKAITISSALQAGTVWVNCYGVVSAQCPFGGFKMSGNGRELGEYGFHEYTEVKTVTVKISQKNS
# The depositor's hits bear a star; ? = inconclusive; / = no result shown; ! = a repeat was not active; [ ] = remark or other dose. Unless noted, calls follow the shape of the dose curve; as a rule, active = well fitted inhibition curve with a large enough effect (not every such curve was filed as active); inconclusive = small, poorly fitted or top-dose-only effect, or another doubt; inactive = no such curve, though single readings can be large or run the other way. Unless noted, % is scaled to controls: 0 for no effect and ±100 for the full control effect.
SMILES,PNC inhibitor,Lamin A splicing,KinaseGlo FLuc,HPGD block,ALDH1A1 inh
CCCCN(CC)S(=O)(=O)N1CCC(C(=O)NCCCN2CCOCC2)CC1,0.4,2.3%[0.0737 µM],-2.3%,?,?
O=C(c1csnn1)N1CCC2(CC1)CN(C(c1ccccc1)c1ccccc1)C2,/,/,-3.1%,-3.1%,-6.6%
COc1ccc(CCNC(=O)c2sc3nc4n(c(=O)c3c2C)CCCC4)cc1OC,/,6.0%[46 µM],/,/,/
CC1CC(=O)C(C2c3ccccc3CCN2C(=O)CCl)C(=O)C1 (centres undefined),-3.2,10.8%,3.8%,-5.9%,-6.5%
COc1ccc(/C=C(\NC(=O)c2ccccc2)C(=O)NCCC(=O)O)cc1,/,6.7%[46 µM],3.2%,/,9.3%
O=C1c2ccccc2S(=O)(=O)N1Cc1nnc(-c2ccccc2Br)o1,-28.3,-5.2%,0.1%,-16.8%,?
CCN1CCN(CC(=O)Nc2ccc(Cl)c(S(=O)(=O)N(C)C)c2)CC1,/,/,3.9%,/,3.55µM*
Cc1ccc(NC(=O)CSCC(=O)O)cc1,/,/,-0.8%,/,0.6%
Cc1cc(C)cc(NC(=O)CSc2nc(=O)[nH]c3c2CCC3)c1,/,13.6%[46 µM],/,/,/
COc1ccc(S(=O)(=O)NCC(c2cccnc2)N2CCN(c3ccccc3OC)CC2)cc1C (centres undefined),-12.7,-3.3%,-1.7%,-9.1%,?
CCOC(=O)c1ccc(N2CSC3=C(C#N)C(c4cccs4)CC(=O)N3C2)cc1 (centres undefined),-9.9,0.3%,5.4%,-6.8%,22.4µM*
O=C(C(Cc1ccccc1)n1cccc1)N1CCCCCC1 (centres undefined),-17.2,-6.3%,3.1%,28.2µM*,-1.5%
CCCCNC(C(=O)Nc1cccc(S(=O)(=O)N2CCOCC2)c1)c1ccccc1 (centres undefined),/,-18.9%[46 µM],4.4%,/,12.6µM*
COCn1c(=O)c2c(nc(SC3=NCCS3)n2Cc2ccccc2C)n(COC)c1=O,-13.4,3.9%,-7.6%,-17.4%,2.82µM*
N#C/C(=C\c1ccc(-c2ccccc2[N+](=O)[O-])o1)C(N)=O,/,/,/,/,4.2%
CCN(CC)Cc1c(O)ccc2c(-c3ccccc3)cc(=O)oc12,-118.3*,?,1.7%,?,?
Cc1ccc(NNS(=O)(=O)c2ccc(C)cc2)cc1,?,8.2%,-1.4%,3.98µM*,6.31µM*
Oc1c(C(c2cccs2)N2CCN(c3ccccc3)CC2)ccc2cccnc12 (centres undefined),?,?,4.9%,1.78µM*,2µM*
Cc1cc2occ(CC(=O)NC3CCCc4ccccc43)c2cc1C (centres undefined),26.4,-18.9%,0.8%,-9.4%,2.24µM*
Cn1cccc1C(=O)N1CCC2(CCCN(c3ncccn3)C2)CC1,/,/,-2.4%,-13.0%,13.3%
O=C(CC1(O)C(=O)Nc2cc(Cl)cc(Cl)c21)c1ccncc1 (centres undefined),-19.9,-14.7%,3.7%,-12.3%,12.6µM*
O=C(O)c1ccccc1SC1CC(=O)N(c2ccc3c(c2)OCO3)C1=O (centres undefined),/,?,4.6%,/,1.26µM*
NC(=O)[C@@H]1CCCNC1,/,/,-1.2%[7.66 µM],-6.2%,4.9%[13.5 µM]
COC(=O)c1sccc1NC(=O)CSc1ccccc1N,/,?,1.0%,/,-1.4%
COc1ccc(CN2CCN(C(=O)c3cccs3)CC2)c(OC)c1OC,-15.6,0.3%,-5.8%,-11.3%,17.8µM*
SMILES,PNC inhibitor,Lamin A splicing,KinaseGlo FLuc,HPGD block,ALDH1A1 inh
COc1ncc2nc(-c3cn(C)c4ccccc34)c(=O)n(C[C@H]3CCCO3)c2n1,/,9.1%,/,/,?
O=C(N/N=C/c1sc(=O)n(-c2ccccc2)c1Cl)c1ccncc1,52.1,?,-3.9%,-21.7%,10µM*
CNC(=O)Nc1cccc(C(F)(F)F)c1,-100.0*,-7.8%,2.5%,-9.7%,1.2%
N#C/C(=C\c1ccc(O)c([N+](=O)[O-])c1)c1nc2ccccc2s1,/,/,-4.1%,/,?
Cc1cc(C)nc(SCc2ccc(C(=O)NN=C3C4CC5CC(C4)CC3C5)cc2)n1,-24.5,-6.3%,-4.7%,-10.3%,3.55µM*
NC(=O)C1CCCN(C(=O)c2ccc(Cl)cc2)C1 (centres undefined),27.4,19.5%,-0.9%,-21.2%,2.8%
Cc1nn(C)c(=O)n1-c1ccccc1,/,18.3%[46 µM],8.4%,/,4.0%
Cc1cccc(OCCCN2C(=O)C(=O)c3cc(C)ccc32)c1,/,?,-2.4%,/,0.1µM*
O=C(N=Nc1c(O)[nH]c2ccccc12)c1ccc2c(c1)OCO2,/,-8.1%[46 µM],10µM*,/,-4.4%
CCOC(=O)C1(CC2CCCCO2)CCN(S(=O)(=O)c2ccc(OC)cc2)CC1 (centres undefined),/,/,-0.3%,/,-8.6%
COc1cccc(Cn2c(=O)c(C)nc3cnc(OCc4ccccc4)nc32)c1,/,/,-2.1%,-21.5%,?
Cc1cccc(S(=O)(=O)N2CCC(CO)(Cc3ccccc3)CC2)c1,/,-4.0%[46 µM],3.4%,/,20µM*
CCCn1c2c(c(O)c(C(=O)NCCCN(CC)CC)c1=O)CCCC2,-100.0*,-19.2%,3.3%,-13.1%,28.2µM*
CCC1CN(C(=O)N2CCC(C(=O)N(C)Cc3ccccc3)CC2)c2ccccc2O1 (centres undefined),/,-10.8%[46 µM],/,/,/
CC(C)CN1CCC2(CC1)CCN(C(=O)c1csnn1)CC2,/,/,-2.6%,-1.9%,5.0%
CCN(CC(=O)NC(=O)NCc1ccco1)Cc1nc2ccccc2c(=O)[nH]1,-3.5,18.4%,-2.6%,-23.7%,10µM*
COC(=O)CSC(C(=O)Nc1ccc(C)c(C)c1)c1ccccc1 (centres undefined),41.6,0.0%,1.9%,-23.4%,10µM*
Cc1c(N=C2C=C(Br)C(=O)C(Br)=C2)c(=O)n(-c2ccccc2)n1C,/,/,?,/,10µM*
CC(C)Cc1ccc(S(=O)(=O)Nc2cc3c(cc2N2CCOCC2)n(C)c(=O)c(=O)n3C)cc1,/,19.7%[46 µM],/,/,/
O=C(OCc1cc2ccccc2[nH]c1=O)c1ccco1,?,-13.6%,2.5%,-21.5%,?
COc1ccc(NC(=O)[C@@H]2[C@@H]3C(=O)N(C4CCCCC4)C(=O)[C@@H]3C3c4ccccc4C=CN32)cc1 (some centres undefined),33.8,3.2%,-1.6%,-27.8%,0.501µM*
COc1ccc(N2C(=O)CSC23CCCCC3)cc1,306.2,-9.5%,1.0%,-15.7%,14.1µM*
Cc1csc2c(N3CCN(C(=O)c4ccc(C(C)(C)C)cc4)CC3)ncnc12,/,/,/,/,15.8µM*
COCCCNC(=O)c1cc2n(n1)CCCN(Cc1ccc(C)cc1)C2=O,/,8.6%[46 µM],/,/,/
Cc1cccc(N2C(=O)CC(Sc3ncn[nH]3)C2=O)c1 (centres undefined),/,/,-2.6%,/,14.1µM*
O=C(Cn1c(SCc2cccc(F)c2)nc2cccnc21)Nc1ccc(F)c(Cl)c1,/,-7.5%[46 µM],/,/,/
O=C(c1sc2cc([N+](=O)[O-])ccc2c1Cl)N1CCOCC1,13.1,-15.2%,-3.8%,15.8µM*,-1.5%
COc1ccc([C@H]2c3cc(OC)c(OC)cc3C[C@@H](C)[C@@H]2C)cc1OC,/,/,2.9%,-2.4%,7.1%
